# Data as given in article PMC7862700, “An all-to-all approach to the identification of sequence-specific readers for epigenetic DNA modifications on cytosine”.
# Key:
# Experiment in all cases: DAPPL (digital affinity profiling via proximity ligation, sequencing); 10 mM Tris-HCl pH 7.5, 50 mM NaCl, 1 mM DTT, 4% glycerol, room temperature, 30 min; GST-TFs on glutathione beads, 16-mer random dsDNA library, 0.1% formaldehyde crosslink after washing; high values mean tight binding
# FLI1 = biological target: T1, FLI1 (Homo sapiens, UniProt Q01543 1-452); settings: protein: recombinant; tags: N-terminal GST; dsDNA, one strand shown
# T1 sequence: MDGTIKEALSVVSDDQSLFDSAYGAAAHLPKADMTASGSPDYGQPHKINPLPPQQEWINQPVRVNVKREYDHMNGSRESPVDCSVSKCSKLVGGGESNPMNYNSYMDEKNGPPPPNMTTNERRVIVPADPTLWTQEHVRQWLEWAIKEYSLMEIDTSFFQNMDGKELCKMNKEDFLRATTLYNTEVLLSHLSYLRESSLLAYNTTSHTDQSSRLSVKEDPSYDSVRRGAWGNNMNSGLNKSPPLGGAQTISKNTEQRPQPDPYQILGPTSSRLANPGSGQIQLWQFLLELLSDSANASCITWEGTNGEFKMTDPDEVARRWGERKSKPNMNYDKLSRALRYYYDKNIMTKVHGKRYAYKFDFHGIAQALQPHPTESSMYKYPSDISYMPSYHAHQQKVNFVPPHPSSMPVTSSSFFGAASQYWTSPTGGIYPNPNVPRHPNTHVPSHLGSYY
# How it was run: (§1)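 Pools of DNA-barcoded human transcription factors, expressed in yeast as GST fusions on glutathione beads and combined with a tag-only sample, were incubated with 200 nmole of a 16-mer random double-stranded DNA library. Incubation took 30 min at room temperature in Tris/NaCl/DTT/glycerol buffer and was followed by washing, 0.1% formaldehyde crosslinking, proximity ligation (BsaI/T4 ligase, 1 h, 37 °C), PCR amplification and sequencing on an Illumina NextSeq500. Binding signal is the ratio of a hexamer's read frequency for a factor to its frequency for the tag-only sample.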
# ELK1 = biological target: T2, ELK1 (Homo sapiens, UniProt P19419 1-428); settings: protein: recombinant; tags: N-terminal GST; dsDNA, one strand shown
# T2 sequence: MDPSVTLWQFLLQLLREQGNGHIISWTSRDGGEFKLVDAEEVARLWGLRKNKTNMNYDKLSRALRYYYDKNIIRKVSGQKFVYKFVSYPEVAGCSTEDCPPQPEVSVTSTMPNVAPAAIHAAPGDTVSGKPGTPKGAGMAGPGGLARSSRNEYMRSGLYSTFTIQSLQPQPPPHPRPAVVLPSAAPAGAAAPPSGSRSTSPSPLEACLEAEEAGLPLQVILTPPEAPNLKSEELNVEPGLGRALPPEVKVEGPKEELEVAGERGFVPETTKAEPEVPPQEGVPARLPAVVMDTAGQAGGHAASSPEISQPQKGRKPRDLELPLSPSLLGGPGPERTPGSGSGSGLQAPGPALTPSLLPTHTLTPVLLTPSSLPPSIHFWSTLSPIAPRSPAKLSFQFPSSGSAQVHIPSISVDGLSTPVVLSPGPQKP
# How it was run: as §1
# GABPA = biological target: T3, GABPA (Homo sapiens, UniProt Q06546 1-454); settings: protein: recombinant; tags: N-terminal GST; dsDNA, one strand shown
# T3 sequence: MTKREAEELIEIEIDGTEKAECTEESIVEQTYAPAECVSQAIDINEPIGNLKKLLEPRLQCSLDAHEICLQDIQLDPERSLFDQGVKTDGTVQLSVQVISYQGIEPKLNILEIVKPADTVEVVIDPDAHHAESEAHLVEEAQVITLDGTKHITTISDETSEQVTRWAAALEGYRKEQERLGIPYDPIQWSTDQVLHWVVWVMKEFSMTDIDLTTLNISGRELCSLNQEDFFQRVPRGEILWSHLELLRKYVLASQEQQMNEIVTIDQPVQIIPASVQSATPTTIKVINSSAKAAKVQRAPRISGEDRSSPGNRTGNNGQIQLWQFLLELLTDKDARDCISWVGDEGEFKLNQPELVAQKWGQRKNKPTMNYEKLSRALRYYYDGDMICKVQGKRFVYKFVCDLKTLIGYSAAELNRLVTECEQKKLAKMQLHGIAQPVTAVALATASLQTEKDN
# How it was run: as §1
# ERG = biological target: T4, ERG (Homo sapiens, UniProt P11308 1-479); settings: protein: recombinant; tags: N-terminal GST; dsDNA, one strand shown
# T4 sequence: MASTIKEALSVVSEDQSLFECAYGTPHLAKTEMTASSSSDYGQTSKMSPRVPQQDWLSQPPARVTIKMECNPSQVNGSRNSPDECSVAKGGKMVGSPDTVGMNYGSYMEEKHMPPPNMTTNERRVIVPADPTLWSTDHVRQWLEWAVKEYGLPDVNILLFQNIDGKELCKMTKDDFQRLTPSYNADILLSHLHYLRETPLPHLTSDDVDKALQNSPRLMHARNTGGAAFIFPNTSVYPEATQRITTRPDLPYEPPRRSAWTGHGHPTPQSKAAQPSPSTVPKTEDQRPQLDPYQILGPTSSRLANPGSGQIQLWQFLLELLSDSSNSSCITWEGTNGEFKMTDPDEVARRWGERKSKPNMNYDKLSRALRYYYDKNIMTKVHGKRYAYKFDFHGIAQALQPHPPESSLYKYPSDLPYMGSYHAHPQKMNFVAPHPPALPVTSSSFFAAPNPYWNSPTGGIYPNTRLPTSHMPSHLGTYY
# How it was run: as §1
# ELF1 = ELF1 (Homo sapiens, UniProt P32519 1-619); settings: protein: recombinant; tags: N-terminal GST; dsDNA, one strand shown
# How it was run: as §1
# EHF = biological target: T5, EHF (Homo sapiens, UniProt Q9NZC4 1-300); settings: protein: recombinant; tags: N-terminal GST; dsDNA, one strand shown
# T5 sequence: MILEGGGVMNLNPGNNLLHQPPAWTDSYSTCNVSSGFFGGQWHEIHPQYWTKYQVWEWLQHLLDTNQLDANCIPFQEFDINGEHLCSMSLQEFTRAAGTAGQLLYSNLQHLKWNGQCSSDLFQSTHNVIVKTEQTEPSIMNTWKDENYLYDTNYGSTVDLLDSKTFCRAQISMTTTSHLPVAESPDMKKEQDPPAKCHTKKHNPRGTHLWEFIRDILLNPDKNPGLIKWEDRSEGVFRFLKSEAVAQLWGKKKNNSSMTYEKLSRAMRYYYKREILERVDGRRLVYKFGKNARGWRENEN
# How it was run: as §1
# SPI1 = SPI1 (Homo sapiens, UniProt P17947 1-270); settings: protein: recombinant; tags: N-terminal GST; dsDNA, one strand shown
# How it was run: as §1
# SPIB = SPIB (Homo sapiens, UniProt Q01892 1-262); settings: protein: recombinant; tags: N-terminal GST; dsDNA, one strand shown
# How it was run: as §1
# ELK3 = biological target: T6, ELK3 (Homo sapiens, UniProt P41970 1-407); settings: protein: recombinant; tags: N-terminal GST; dsDNA, one strand shown
# T6 sequence: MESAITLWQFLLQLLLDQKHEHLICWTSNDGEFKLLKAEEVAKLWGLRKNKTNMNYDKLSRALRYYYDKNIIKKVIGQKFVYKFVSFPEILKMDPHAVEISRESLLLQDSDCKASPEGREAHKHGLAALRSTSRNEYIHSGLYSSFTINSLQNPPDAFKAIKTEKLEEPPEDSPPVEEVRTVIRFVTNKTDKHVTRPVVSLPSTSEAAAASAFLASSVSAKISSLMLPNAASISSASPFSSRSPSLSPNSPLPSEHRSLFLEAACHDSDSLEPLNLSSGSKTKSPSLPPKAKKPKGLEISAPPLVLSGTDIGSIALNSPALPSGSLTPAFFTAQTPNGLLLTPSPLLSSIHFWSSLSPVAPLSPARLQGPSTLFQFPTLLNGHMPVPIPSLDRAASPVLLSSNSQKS
# How it was run: as §1
# FEV = biological target: T7, FEV (Homo sapiens, UniProt Q99581 1-238); settings: protein: recombinant; tags: N-terminal GST; dsDNA, one strand shown
# T7 sequence: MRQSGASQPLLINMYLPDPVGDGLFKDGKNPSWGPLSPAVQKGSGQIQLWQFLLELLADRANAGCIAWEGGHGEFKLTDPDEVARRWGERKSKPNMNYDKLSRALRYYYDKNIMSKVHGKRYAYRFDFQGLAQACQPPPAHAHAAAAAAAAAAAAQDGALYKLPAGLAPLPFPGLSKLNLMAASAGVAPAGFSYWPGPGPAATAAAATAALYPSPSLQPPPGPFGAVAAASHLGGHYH
# How it was run: as §1
# ETV5 = ETV5 (Homo sapiens, UniProt P41161 1-510); settings: protein: recombinant; tags: N-terminal GST; dsDNA, one strand shown
# How it was run: as §1
# HSF1 = HSF1 (Homo sapiens, UniProt Q00613 1-529); settings: protein: recombinant; tags: N-terminal GST; chain copies: 3; dsDNA, one strand shown
# How it was run: as §1
# SPIC = biological target: T8, SPIC (Homo sapiens, UniProt Q8N5J4 1-248); settings: protein: recombinant; tags: N-terminal GST; dsDNA, one strand shown
# T8 sequence: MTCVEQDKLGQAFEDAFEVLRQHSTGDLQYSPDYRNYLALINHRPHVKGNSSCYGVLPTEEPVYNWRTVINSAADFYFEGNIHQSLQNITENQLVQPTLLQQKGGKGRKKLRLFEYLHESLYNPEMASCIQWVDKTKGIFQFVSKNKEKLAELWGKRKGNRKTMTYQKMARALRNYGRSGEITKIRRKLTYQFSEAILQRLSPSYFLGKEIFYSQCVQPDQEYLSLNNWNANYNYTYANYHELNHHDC
# How it was run: as §1
# ELF4 = ELF4 (Homo sapiens, UniProt Q99607 1-663); settings: protein: recombinant; tags: N-terminal GST; dsDNA, one strand shown
# How it was run: as §1
# ELK4 = biological target: T9, ELK4 (Homo sapiens, UniProt P28324-2 1-405); settings: protein: recombinant; tags: N-terminal GST; dsDNA, one strand shown
# T9 sequence: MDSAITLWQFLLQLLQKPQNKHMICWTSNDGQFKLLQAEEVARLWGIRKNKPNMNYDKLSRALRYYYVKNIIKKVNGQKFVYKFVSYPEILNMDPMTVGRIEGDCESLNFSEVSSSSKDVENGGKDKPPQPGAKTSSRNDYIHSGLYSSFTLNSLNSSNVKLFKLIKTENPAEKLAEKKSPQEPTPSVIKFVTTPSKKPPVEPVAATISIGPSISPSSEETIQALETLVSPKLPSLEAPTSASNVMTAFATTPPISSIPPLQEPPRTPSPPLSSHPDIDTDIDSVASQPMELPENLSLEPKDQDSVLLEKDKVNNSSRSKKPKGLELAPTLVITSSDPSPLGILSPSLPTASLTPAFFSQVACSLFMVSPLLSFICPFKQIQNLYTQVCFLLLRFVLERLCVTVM
# How it was run: as §1
# ETV2 = biological target: T10, ETV2 (Homo sapiens, UniProt O00321 1-342); settings: protein: recombinant; tags: N-terminal GST; dsDNA, one strand shown
# T10 sequence: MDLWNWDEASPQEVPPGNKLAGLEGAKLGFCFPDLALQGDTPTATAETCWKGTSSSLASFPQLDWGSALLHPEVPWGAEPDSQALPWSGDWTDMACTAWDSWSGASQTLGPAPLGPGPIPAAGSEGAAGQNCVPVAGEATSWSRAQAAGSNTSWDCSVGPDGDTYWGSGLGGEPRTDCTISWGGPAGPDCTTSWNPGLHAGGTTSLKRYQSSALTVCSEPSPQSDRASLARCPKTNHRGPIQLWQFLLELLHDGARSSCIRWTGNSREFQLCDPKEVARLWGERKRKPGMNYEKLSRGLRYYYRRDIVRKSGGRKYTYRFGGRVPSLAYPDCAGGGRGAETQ
# How it was run: as §1
# ELF3 = biological target: T11, ELF3 (Homo sapiens, UniProt P78545 1-371); settings: protein: recombinant; tags: N-terminal GST; dsDNA, one strand shown
# T11 sequence: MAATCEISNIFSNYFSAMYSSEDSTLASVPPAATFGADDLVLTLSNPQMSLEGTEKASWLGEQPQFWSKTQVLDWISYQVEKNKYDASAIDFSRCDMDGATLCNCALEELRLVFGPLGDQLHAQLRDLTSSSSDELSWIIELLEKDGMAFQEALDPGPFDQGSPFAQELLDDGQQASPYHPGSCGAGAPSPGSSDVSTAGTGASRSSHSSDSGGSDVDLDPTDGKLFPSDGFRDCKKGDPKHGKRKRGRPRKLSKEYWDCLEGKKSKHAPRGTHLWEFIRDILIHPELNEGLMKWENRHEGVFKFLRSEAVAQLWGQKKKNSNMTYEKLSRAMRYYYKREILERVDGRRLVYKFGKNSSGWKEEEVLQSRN
# How it was run: as §1
# CRX = CRX (Homo sapiens, UniProt O43186 1-299); settings: protein: recombinant; tags: N-terminal GST; dsDNA, one strand shown
# How it was run: as §1
# ETV1 = ETV1 (Homo sapiens, UniProt P50549 1-477); settings: protein: recombinant; tags: N-terminal GST; dsDNA, one strand shown
# How it was run: as §1
# Chain of CRX (O43186 whole entry): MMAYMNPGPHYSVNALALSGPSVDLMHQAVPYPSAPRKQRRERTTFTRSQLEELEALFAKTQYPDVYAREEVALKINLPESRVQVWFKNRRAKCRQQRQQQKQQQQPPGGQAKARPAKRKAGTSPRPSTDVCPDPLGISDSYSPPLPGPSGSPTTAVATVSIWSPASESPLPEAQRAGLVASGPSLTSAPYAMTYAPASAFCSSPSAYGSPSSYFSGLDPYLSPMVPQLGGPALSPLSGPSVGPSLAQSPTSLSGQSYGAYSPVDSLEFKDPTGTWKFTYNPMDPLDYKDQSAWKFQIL
# Chain of ETV1 (P50549 whole entry): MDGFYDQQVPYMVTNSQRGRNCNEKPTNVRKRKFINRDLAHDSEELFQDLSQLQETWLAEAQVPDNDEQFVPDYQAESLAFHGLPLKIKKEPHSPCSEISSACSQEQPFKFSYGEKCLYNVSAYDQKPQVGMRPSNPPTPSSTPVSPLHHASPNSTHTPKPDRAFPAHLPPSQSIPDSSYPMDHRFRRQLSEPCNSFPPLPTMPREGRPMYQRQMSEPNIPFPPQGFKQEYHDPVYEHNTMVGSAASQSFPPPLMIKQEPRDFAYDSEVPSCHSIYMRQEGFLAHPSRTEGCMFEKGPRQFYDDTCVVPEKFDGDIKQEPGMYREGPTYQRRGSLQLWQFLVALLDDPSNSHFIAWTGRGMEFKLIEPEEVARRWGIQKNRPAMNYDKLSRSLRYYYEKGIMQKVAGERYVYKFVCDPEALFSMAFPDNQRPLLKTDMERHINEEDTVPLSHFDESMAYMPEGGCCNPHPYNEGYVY
# Chain of SPIB (Q01892 whole entry): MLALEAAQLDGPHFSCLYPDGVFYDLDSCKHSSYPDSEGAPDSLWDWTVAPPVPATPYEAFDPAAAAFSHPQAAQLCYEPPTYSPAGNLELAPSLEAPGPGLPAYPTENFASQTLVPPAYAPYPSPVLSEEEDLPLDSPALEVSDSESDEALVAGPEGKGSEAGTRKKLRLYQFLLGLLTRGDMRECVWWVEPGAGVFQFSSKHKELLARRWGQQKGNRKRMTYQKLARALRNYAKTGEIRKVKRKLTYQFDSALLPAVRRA
# Chain of ELF4 (Q99607 whole entry): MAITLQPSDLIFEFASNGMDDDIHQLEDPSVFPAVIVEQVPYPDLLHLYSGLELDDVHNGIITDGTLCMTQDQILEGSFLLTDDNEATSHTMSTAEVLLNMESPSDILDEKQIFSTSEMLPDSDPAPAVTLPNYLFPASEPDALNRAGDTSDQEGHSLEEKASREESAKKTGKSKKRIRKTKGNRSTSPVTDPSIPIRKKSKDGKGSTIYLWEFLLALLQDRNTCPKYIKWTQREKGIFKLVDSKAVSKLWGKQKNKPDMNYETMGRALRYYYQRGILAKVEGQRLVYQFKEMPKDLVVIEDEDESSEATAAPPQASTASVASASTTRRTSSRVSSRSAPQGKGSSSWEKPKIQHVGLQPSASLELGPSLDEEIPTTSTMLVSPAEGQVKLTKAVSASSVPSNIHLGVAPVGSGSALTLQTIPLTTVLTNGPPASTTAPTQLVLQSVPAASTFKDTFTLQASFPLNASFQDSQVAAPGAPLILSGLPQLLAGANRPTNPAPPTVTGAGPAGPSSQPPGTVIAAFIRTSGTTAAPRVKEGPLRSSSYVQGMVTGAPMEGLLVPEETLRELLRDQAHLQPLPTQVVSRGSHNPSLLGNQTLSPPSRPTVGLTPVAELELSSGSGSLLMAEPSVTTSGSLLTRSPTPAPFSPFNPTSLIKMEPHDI
# Chain of ELF1 (P32519 whole entry): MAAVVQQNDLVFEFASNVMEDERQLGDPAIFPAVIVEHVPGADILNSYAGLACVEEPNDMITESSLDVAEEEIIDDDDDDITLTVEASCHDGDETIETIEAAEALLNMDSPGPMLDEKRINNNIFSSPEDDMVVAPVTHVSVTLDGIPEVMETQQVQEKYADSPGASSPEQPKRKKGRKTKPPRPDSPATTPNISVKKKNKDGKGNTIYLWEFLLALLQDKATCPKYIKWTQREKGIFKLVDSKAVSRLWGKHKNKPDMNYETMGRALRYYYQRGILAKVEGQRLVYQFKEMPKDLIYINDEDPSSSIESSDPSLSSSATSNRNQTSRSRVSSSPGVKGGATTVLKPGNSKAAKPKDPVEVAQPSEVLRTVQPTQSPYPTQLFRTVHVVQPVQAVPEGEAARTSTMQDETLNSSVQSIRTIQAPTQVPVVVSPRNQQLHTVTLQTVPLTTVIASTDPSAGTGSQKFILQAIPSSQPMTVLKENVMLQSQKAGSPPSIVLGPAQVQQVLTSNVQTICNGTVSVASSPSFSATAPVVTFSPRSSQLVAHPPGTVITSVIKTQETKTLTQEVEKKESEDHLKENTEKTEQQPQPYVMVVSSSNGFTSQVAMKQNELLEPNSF
# Chain of ETV5 (P41161 whole entry): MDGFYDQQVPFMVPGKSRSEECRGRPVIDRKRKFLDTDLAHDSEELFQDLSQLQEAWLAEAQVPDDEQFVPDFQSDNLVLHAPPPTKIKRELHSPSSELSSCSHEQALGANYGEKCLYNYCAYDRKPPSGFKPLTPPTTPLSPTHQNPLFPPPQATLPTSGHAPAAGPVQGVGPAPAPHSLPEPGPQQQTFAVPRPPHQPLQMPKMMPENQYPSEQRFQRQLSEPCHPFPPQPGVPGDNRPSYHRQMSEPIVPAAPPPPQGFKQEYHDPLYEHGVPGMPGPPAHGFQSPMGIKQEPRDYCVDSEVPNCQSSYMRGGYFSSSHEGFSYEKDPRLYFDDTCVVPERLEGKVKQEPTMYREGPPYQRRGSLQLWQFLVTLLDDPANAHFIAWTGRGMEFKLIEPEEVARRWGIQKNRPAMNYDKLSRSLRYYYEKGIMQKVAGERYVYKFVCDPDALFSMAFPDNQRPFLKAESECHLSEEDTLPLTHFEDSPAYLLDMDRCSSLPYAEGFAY
# Chain of HSF1 (Q00613 whole entry): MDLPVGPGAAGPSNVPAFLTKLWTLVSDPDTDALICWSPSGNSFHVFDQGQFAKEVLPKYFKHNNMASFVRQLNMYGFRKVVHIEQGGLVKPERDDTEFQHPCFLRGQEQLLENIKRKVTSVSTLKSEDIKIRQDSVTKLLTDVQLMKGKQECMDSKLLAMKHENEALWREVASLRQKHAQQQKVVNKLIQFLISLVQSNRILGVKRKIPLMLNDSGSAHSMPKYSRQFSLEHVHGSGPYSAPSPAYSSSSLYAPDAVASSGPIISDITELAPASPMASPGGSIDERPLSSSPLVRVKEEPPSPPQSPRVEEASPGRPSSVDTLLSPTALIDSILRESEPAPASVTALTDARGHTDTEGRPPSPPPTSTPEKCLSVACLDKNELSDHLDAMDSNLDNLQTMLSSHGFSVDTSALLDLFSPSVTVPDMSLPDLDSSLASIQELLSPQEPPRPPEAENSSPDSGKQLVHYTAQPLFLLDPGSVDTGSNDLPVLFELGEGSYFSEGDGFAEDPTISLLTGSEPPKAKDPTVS
sequence,measurement,setting,value
ACATGC,binding signal,FLI1,"1.31 fold enrichment (6-mer frequency, TF over GST control)"
same,binding signal,ELK1,"1.2 fold enrichment (6-mer frequency, TF over GST control)"
same,binding signal,GABPA,"1.33 fold enrichment (6-mer frequency, TF over GST control)"
same,binding signal,ERG,"1.24 fold enrichment (6-mer frequency, TF over GST control)"
same,binding signal,ELF1,"1.36 fold enrichment (6-mer frequency, TF over GST control)"
same,binding signal,EHF,"1.24 fold enrichment (6-mer frequency, TF over GST control)"
same,binding signal,SPI1,"1.19 fold enrichment (6-mer frequency, TF over GST control)"
same,binding signal,SPIB,"1.2 fold enrichment (6-mer frequency, TF over GST control)"
same,binding signal,ELK3,"1.34 fold enrichment (6-mer frequency, TF over GST control)"
same,binding signal,FEV,"1.3 fold enrichment (6-mer frequency, TF over GST control)"
same,binding signal,ETV5,"1.25 fold enrichment (6-mer frequency, TF over GST control)"
same,binding signal,HSF1,"1.1 fold enrichment (6-mer frequency, TF over GST control)"
same,binding signal,SPIC,"1.27 fold enrichment (6-mer frequency, TF over GST control)"
same,binding signal,ELF4,"1.26 fold enrichment (6-mer frequency, TF over GST control)"
same,binding signal,ELK4,"1.2 fold enrichment (6-mer frequency, TF over GST control)"
same,binding signal,ETV2,"1.44 fold enrichment (6-mer frequency, TF over GST control)"
same,binding signal,ELF3,"1.28 fold enrichment (6-mer frequency, TF over GST control)"
same,binding signal,CRX,"1.03 fold enrichment (6-mer frequency, TF over GST control)"
same,binding signal,ETV1,"1.3 fold enrichment (6-mer frequency, TF over GST control)"
